B1: unnamed (peptide)
chain: FVLRYYILIPHEQWD

What follows are binders tested against CaNbp2 (assay: SPOT peptide array binding signal intensity (averaged, normalized) (arbitrary units (background-subtracted, floor 0; scale differs between SH3 domains)); higher = stronger binding of the SH3 domain to the peptide).
Outline: (§1)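 The binding signal is the normalized, background-subtracted spot intensity averaged over replicates; its arbitrary units differ between domains. It was obtained by incubating 10 μg/ml GST-fused SH3 domains from four yeast species overnight at 4°C in TBS-based blocking buffer on cellulose membranes with synthetic 15-mer peptides, cysteines replaced by serines, then detecting with anti-GST antibody, HRP anti-mouse secondary and luminol.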

Row | Binder | SPOT peptide array binding signal intensity
1 | B1 | 595

What follows are binders tested against CaRvs167 in the same assay as above.
Outline: as §1

Row | Binder | SPOT peptide array binding signal intensity
2 | B1 | 216

These binders were tested against CaRvs167-3 in the same assay as above.
Outline: as §1

Row | Binder | SPOT peptide array binding signal intensity
3 | B1 | 119

What follows are binders tested against CaSho1 in the same assay as above.
Outline: as §1

Row | Binder | SPOT peptide array binding signal intensity
4 | B1 | 666

What follows are binders tested against CaSla1-D1-D2 in the same assay as above.
Outline: as §1

Row | Binder | SPOT peptide array binding signal intensity
5 | B1 | ≤ 0

What follows are binders tested against CaSla1-D3 in the same assay as above.
Outline: as §1

Row | Binder | SPOT peptide array binding signal intensity
6 | B1 | 163

These binders were tested against ScAbp1 in the same assay as above.
Outline: as §1

Row | Binder | SPOT peptide array binding signal intensity
7 | B1 | ≤ 0

Each binder was assayed against ScBbc1 in the same assay as above.
Outline: as §1

Row | Binder | SPOT peptide array binding signal intensity
8 | B1 | ≤ 0

The binders below were run against ScBem1-D1 in the same assay as above.
Outline: as §1

Row | Binder | SPOT peptide array binding signal intensity
9 | B1 | 14.5

The binders below were run against ScBzz1-D1 in the same assay as above.
Outline: as §1

Row | Binder | SPOT peptide array binding signal intensity
10 | B1 | 14

What follows are binders tested against ScBzz1-D2 in the same assay as above.
Outline: as §1

Row | Binder | SPOT peptide array binding signal intensity
11 | B1 | 28

What follows are binders tested against ScCyk3 in the same assay as above.
Outline: as §1

Row | Binder | SPOT peptide array binding signal intensity
12 | B1 | 35

The binders below were run against ScFus1 in the same assay as above.
Outline: as §1

Row | Binder | SPOT peptide array binding signal intensity
13 | B1 | 1310

These binders were tested against ScHof1 in the same assay as above.
Outline: as §1

Row | Binder | SPOT peptide array binding signal intensity
14 | B1 | ≤ 0

What follows are binders tested against ScHse1 in the same assay as above.
Outline: as §1

Row | Binder | SPOT peptide array binding signal intensity
15 | B1 | 1060

Each binder was assayed against ScLsb1 in the same assay as above.
Outline: as §1

Row | Binder | SPOT peptide array binding signal intensity
16 | B1 | ≤ 0

The binders below were run against ScLsb2 in the same assay as above.
Outline: as §1

Row | Binder | SPOT peptide array binding signal intensity
17 | B1 | 1.5

The binders below were run against ScLsb3 in the same assay as above.
Outline: as §1

Row | Binder | SPOT peptide array binding signal intensity
18 | B1 | 67

What follows are binders tested against ScLsb4 in the same assay as above.
Outline: as §1

Row | Binder | SPOT peptide array binding signal intensity
19 | B1 | 5

What follows are binders tested against ScMyo3 in the same assay as above.
Outline: as §1

Row | Binder | SPOT peptide array binding signal intensity
20 | B1 | 1.5

The binders below were run against ScMyo5 in the same assay as above.
Outline: as §1

Row | Binder | SPOT peptide array binding signal intensity
21 | B1 | 3

These binders were tested against ScNbp2 in the same assay as above.
Outline: as §1

Row | Binder | SPOT peptide array binding signal intensity
22 | B1 | 187

These binders were tested against ScPex13 in the same assay as above.
Outline: as §1

Row | Binder | SPOT peptide array binding signal intensity
23 | B1 | 7.5

What follows are binders tested against ScRvs167 in the same assay as above.
Outline: as §1

Row | Binder | SPOT peptide array binding signal intensity
24 | B1 | 9.83

What follows are binders tested against ScSho1 in the same assay as above.
Outline: as §1

Row | Binder | SPOT peptide array binding signal intensity
25 | B1 | 1100

The binders below were run against ScSla1-D1-D2 in the same assay as above.
Outline: as §1

Row | Binder | SPOT peptide array binding signal intensity
26 | B1 | 7.5

These binders were tested against ScSla1-D3 in the same assay as above.
Outline: as §1

Row | Binder | SPOT peptide array binding signal intensity
27 | B1 | 51

The binders below were run against SpAbp1-D1 in the same assay as above.
Outline: as §1

Row | Binder | SPOT peptide array binding signal intensity
28 | B1 | 59.5

The binders below were run against SpBbc1 in the same assay as above.
Outline: as §1

Row | Binder | SPOT peptide array binding signal intensity
29 | B1 | 2

Each binder was assayed against SpBzz1-D1 in the same assay as above.
Outline: as §1

Row | Binder | SPOT peptide array binding signal intensity
30 | B1 | 20.5

These binders were tested against SpBzz1-D2 in the same assay as above.
Outline: as §1

Row | Binder | SPOT peptide array binding signal intensity
31 | B1 | 3.25

These binders were tested against SpCyk3 in the same assay as above.
Outline: as §1

Row | Binder | SPOT peptide array binding signal intensity
32 | B1 | 27.5

The binders below were run against SpHof1 in the same assay as above.
Outline: as §1

Row | Binder | SPOT peptide array binding signal intensity
33 | B1 | 79.5

These binders were tested against SpHof1-2 in the same assay as above.
Outline: as §1

Row | Binder | SPOT peptide array binding signal intensity
34 | B1 | 32.5

These binders were tested against SpHof1-3 in the same assay as above.
Outline: as §1

Row | Binder | SPOT peptide array binding signal intensity
35 | B1 | 554

Each binder was assayed against SpHse1 in the same assay as above.
Outline: as §1

Row | Binder | SPOT peptide array binding signal intensity
36 | B1 | 954

What follows are binders tested against SpLsb1 in the same assay as above.
Outline: as §1

Row | Binder | SPOT peptide array binding signal intensity
37 | B1 | 2.5

These binders were tested against SpLsb4 in the same assay as above.
Outline: as §1

Row | Binder | SPOT peptide array binding signal intensity
38 | B1 | 11.5

Each binder was assayed against SpMyo1 in the same assay as above.
Outline: as §1

Row | Binder | SPOT peptide array binding signal intensity
39 | B1 | 13.2

The binders below were run against SpNbp2 in the same assay as above.
Outline: as §1

Row | Binder | SPOT peptide array binding signal intensity
40 | B1 | 574

These binders were tested against SpPex13 in the same assay as above.
Outline: as §1

Row | Binder | SPOT peptide array binding signal intensity
41 | B1 | 47.5

These binders were tested against SpRvs167 in the same assay as above.
Outline: as §1

Row | Binder | SPOT peptide array binding signal intensity
42 | B1 | 10.7

What follows are binders tested against SpSla1-D1-D2 in the same assay as above.
Outline: as §1

Row | Binder | SPOT peptide array binding signal intensity
43 | B1 | 1

The binders below were run against SpSla1-D3 in the same assay as above.
Outline: as §1

Row | Binder | SPOT peptide array binding signal intensity
44 | B1 | 9.5

Reference: the supplement of paper PMC4466140
